# System: HL-1
# Assay: cardiomyocyte survival under oxidative or metabolic stress – cell-based, panel, H9c2 and HL-1, ATP luminescence, set 2, SAR follow-up (AID 651871);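 further: cells exposed to stressor for 2 h before ATP readout; reference of the scale not given here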
# Conditions: H9c2/HL-1 cardiomyocytes, 2-deoxyglucose stress, with 2-deoxyglucose, run 11, at 19.8 µM (top of the series)
smiles,measurement,value
COc1ccc2c(c1OC)C(=O)N1c3ccccc3C(=O)N(Cc3cccc(Cl)c3Cl)C21 (stereo unspecified),activity (protection/inhibition),40%
